Assay results as given in PubChem BioAssay (NCI).
Compounds without any hit were thinned out: in the full panel of roughly 83,000, 20% have a hit.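 A percent growth of 40 corresponds to 60% growth inhibition; 0 means no net growth; -100 means all cells died. Active threshold: below 10.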 Activity calls are given as the source filed them.

tested on: CCRF-CEM leukemia; assay: NCI-60 one-dose screen, 48 h (100 = growth as untreated, 0 = no growth, -100 = all killed); settings: 10 µM unless noted

Row | SMILES | growth
1 | CN1CCN(c2ccc3nc(-c4ccc5nc(-c6ccc(OCCC(C)(C)C)cc6)[nH]c5c4)[nH]c3c2)CC1 | -50% (active)
2 | O=C(/C=C/c1cc2ccccc2[nH]c1=O)/C=C/c1cc2ccccc2[nH]c1=O | 17.8% (inactive)
3 | Nc1ccc(Nc2nccc(-c3ccc4ccccc4c3)n2)cc1 | 27.3% (inactive)
4 | CC(=O)/C(=C/c1cccc(Cl)c1)C(=O)c1ccccc1 | 40.2% (inactive)
5 | CN1CCN(Cc2ccc(NC(=O)c3[nH]ncc3Nc3ncnc4sccc34)cc2)CC1 | 8.16% (active)
6 | CCOC(=O)C(=Cc1ccccc1F)C(=O)OCC | 95.8% (inactive)
7 | Oc1ccc(Nc2nccc(-c3ccc4ccccc4c3)n2)cc1 | 9.76% (active)
8 | COc1ccc(C(=O)/C=C/c2cc3ccccc3[nH]c2=O)cc1 | 19.5% (inactive)
9 | CCN1CCN(Cc2ccc(NC(=O)Nc3nc4ccc(Oc5ccnc(C(=O)NC)c5)cc4s3)cc2C(F)(F)F)CC1 | 0.0502% (active)
10 | O=C(CNC1C2CC3CC(C2)CC1C3)Sc1nnc2sc3ccccc3n12 (centres undefined) | 86.1% (inactive)
11 | COc1ccc(-c2c3c(nc4n[nH]c(-c5ccc(Cl)cc5)c24)-c2ccccc2C(=O)C3=O)cc1 | -6.2% (active)
12 | CC1(C)CC(=O)C(c2c(-c3ccccc3)[nH]c3[nH]c(=S)[nH]c(=O)c23)=C(O)C1 | 92% (inactive)
13 | O=C(/C=C/c1cccc(Br)c1)c1ccccc1 | 86.2% (inactive)
14 | O=C(CO[N+](=O)[O-])Nc1ccc(C(=O)/C=C/c2ccc(Cl)cc2)cc1 | 20.1% (inactive)
